Drawing on PubChem BioAssay AID449762 (Southern Research Specialized Biocontainment Screening …, 2010), this text covers inhibition for 89 compounds.

Each structure is given as a SMILES string. Screen size: about 330,000 compounds; about 1,900 (0.58%) were called active. About 4% were inconclusive and are not listed. No stated cut-off is given here; in the data, inconclusive means inhibition above about 70% without an active follow-up result; inactive means below that. A selection follows. Potency and affinity values are given separately.

The nature of this experiment: M. tuberculosis growth inhibition, HTS (AID 449762).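 Further: bacterial growth assessed after seven days of incubation.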 Conditions: M. tuberculosis H37Rv growth inhibition, 7H9 media; at 25 µM; stronger effect = higher value.
Take `COc1ccc(C(=O)N(c2ccc(OC)cc2)S(=O)(=O)c2cccs2)cc1`: the inhibition is 4.22% (inactive).
Take `NC(=O)CSc1nc2cc(Cl)ccc2c(=O)n1C1CCCCC1`: the inhibition is -1.2% (inactive).
Turning to `COc1ccc(-c2cc3c(=O)n(CC(=O)NCc4ccccc4OC)ncn3n2)cc1`, the inhibition was -8.29% (inactive).
As for `C/C(=N/NC(=O)c1cccs1)c1ccc(N2CCOCC2)cc1`, the inhibition was -6.32% (inactive).
`CC1(c2cccc([N+](=O)[O-])c2)CC(C)(C)N(C(=O)c2ccccc2)c2ccccc21` (centres undefined): the inhibition was 1.14% (inactive).
Consider `CC(=O)N1c2ccccc2C(C)(c2ccccc2)CC1(C)C` (centres undefined), for which the inhibition was -5.59% (inactive).
Regarding `Cc1cc(C)c(S(=O)(=O)c2ccccc2C)c(SCC(C)C)n1`, the inhibition was 11% (inactive).
As to `Cc1ccc(/C=N/n2cnc3sc(-c4ccccc4)cc3c2=O)o1`, the inhibition was 44.5% (inactive).
`Cc1sc2ncn(/N=C/c3ccco3)c(=O)c2c1C`: the inhibition was -10.2% (inactive).
For `CCCCn1nnnc1SCC(=O)Nc1cccc(C)c1`, the inhibition was 7.62% (inactive).
Take `COc1ccc(CCN(C)C(=O)c2ccc(COc3ccccc3)o2)cc1OC`: the inhibition is 2.55% (inactive).
Consider `CC(O)(CS(=O)(=O)Cc1ccccc1)c1ccccc1Cl` (centres undefined), for which the inhibition is -7.18% (inactive).
With `Cn1cnnc1SCC(=O)Nc1nc(-c2ccc(F)cc2)cs1` the figure was -5.61% (inactive).
For `CCCn1c(N2CCN(CC(=O)Nc3ccc4c(c3)OCCO4)CC2)nc2ccccc21`, the inhibition was -1.09% (inactive).
`O=C(NCCN1CCOCC1)NC1(C(F)(F)F)Oc2ccc(Cl)cc2O1` (centres undefined): the inhibition was 66.9% (inactive).
As for `O=C(Nc1cc(N2CCOCC2)ncn1)NC1(C(F)(F)F)Oc2ccccc2O1`, the inhibition is -1.34% (inactive).
Consider `CCOC(=O)c1[nH]c2ccc(OCC)cc2c1NC(=O)CN1CCN(c2ccccc2)CC1`, for which the inhibition was -2.46% (inactive).
The result for `CCOC(=O)c1[nH]c2ccc(F)cc2c1NC(=O)CN1CCc2cc(OC)c(OC)cc2C1` reads 11.2% (inactive); that for `CNC(=S)N(C)CCc1cc2c(c(OC)c1C=C1C(=O)NC(=O)NC1=O)OCO2`, -4.55% (inactive); that for `C[C@@H](C(=O)Nc1ccc2ccccc2c1)[C@@H]1C[C@@]1(C)[C@@H](NC(=O)c1ccccc1)c1ccccc1`, 27.7% (inactive).
Consider `Cc1cc(C(=O)N[C@@H](c2ccccc2)[C@]2(C)C[C@H]2[C@@H](C)C(=O)Nc2ccc3ccccc3c2)no1`, for which the inhibition was 49.4% (inactive).
In the case of `Cc1ccc(/C=C/C(=O)N2CCN(S(=O)(=O)c3cccs3)CC2)o1`, the inhibition was -4.62% (inactive).
For the compound `Cc1ccc(S(=O)(=O)N2CCN(Cc3nc4sc5c(c4c(=O)[nH]3)CCCC5)CC2)cc1`, the inhibition was 1.29% (inactive).
Take `CC(C)c1ccc(/C=N/NC(=O)c2c(Cl)cnn2C)cc1`: the inhibition is -0.44% (inactive).
The result for `Cc1ccc(S(=O)(=O)Oc2ccc(/C=N/NC(=O)c3c(Cl)cnn3C)cc2)cc1` reads 25.4% (inactive); that for `Fc1ccc(CN2CCN(c3ccc(Cl)cc3)CC2)cc1`, 9.18% (inactive); that for `CCn1c(N)c(C(=O)NCc2cccnc2)sc1=S`, -1.76% (inactive).
Consider `Cc1cc(-c2n[nH]c(=S)n2/N=C/C(Cl)=C/c2ccccc2)n[nH]1`, for which the inhibition is 1.35% (inactive).
The result for `S=c1[nH]nc(C2CCCCC2)n1/N=C/c1ccccc1` reads 9.46% (inactive); that for `S=c1[nH]nc(C2CCCCC2)n1/N=C/C(Cl)=C\c1ccccc1`, -11% (inactive).
Consider `CC(/C=N/n1c(-c2cc(C)[nH]n2)n[nH]c1=S)=C\c1ccccc1`, for which the inhibition was -2.29% (inactive).
`Fc1cccc2sc(Nc3nc4cc5c(cc4s3)OCCO5)nc12`: the inhibition is 45.4% (inactive).
As to `Cc1c(Cl)cccc1NC(=S)N(CCN(C)C)C(C)c1ccccn1` (centres undefined), the inhibition was 0.24% (inactive).
On to `CCO[C@@H]1OC(C(=O)Nc2ccccc2)=C[C@H](c2ccc3c(c2)OCO3)[C@H]1CCCO`, for which the inhibition was 13.4% (inactive).
As for `COc1cc(NC(=O)COC(=O)c2cc(S(=O)(=O)N3CCCCC3)ccc2Cl)c(C)cc1[N+](=O)[O-]`, the inhibition was -2.58% (inactive).
`CCN1C(=O)[C@H]2[C@@H](c3ccc(-c4ccc(C(C)=O)cc4)cc3)N3CCC[C@@]3(C(=O)OC)[C@H]2C1=O`: the inhibition was 21.2% (inactive).
Consider `CCOc1ccc(C2c3[nH]c4ccccc4c3C[C@H]3C(=O)N(C4CC4)CC(=O)N23)cc1OC` (some centres undefined), for which the inhibition was 4.59% (inactive).
Turning to `COc1ccc(C2c3[nH]c4ccccc4c3C[C@H]3C(=O)N(C4CCN(Cc5ccccc5)CC4)CC(=O)N23)c(OC)c1` (some centres undefined), the inhibition was 30.2% (inactive).
With `COc1ccc(-c2nc3c(s2)CN(S(C)(=O)=O)CC3)cc1OC`, the inhibition is -6.59% (inactive).
With `Cc1nn(-c2ccccc2)c(Cl)c1C(=O)N(C)CC(=O)Nc1cccc(F)c1`, the inhibition is 0.93% (inactive).
Consider `CCCn1c(-c2cc(OC)c(OC)c(OC)c2)nc2c1c(=O)[nH]c(=O)n2Cc1ccccc1`, for which the inhibition is -2.63% (inactive).
As to `Cc1nn(-c2ccccc2)cc1C(c1c(N)[nH]c(=S)[nH]c1=O)c1c(N)[nH]c(=S)[nH]c1=O`, the inhibition was 4.9% (inactive).
As for `COc1ccc(NS(=O)(=O)c2ccc3nc(COc4ccc5ccccc5c4)[nH]c3c2)cc1`, the inhibition was 0.01% (inactive).
With `COc1ccc(NS(=O)(=O)c2ccc3nc(COc4ccc(C#N)cc4)[nH]c3c2)cc1`, the inhibition was 4.82% (inactive).
For `CCOc1ccc(N2C(=O)C3CC(C)=C(C)CC3C2=O)c([N+](=O)[O-])c1` (centres undefined), the inhibition is -11.3% (inactive).
In the case of `CCCCCn1c(SC(C)C(C)=O)nc2c1c(=O)[nH]c(=O)n2C` (centres undefined), the inhibition is -12.7% (inactive).
With `Cc1cc(Cl)c(OCCCN(C)C)c(Br)c1` the figure was 2.02% (inactive); with `COc1cc2[nH]c3c(Cl)ncnc3c2cc1OC`, -3.36% (inactive).
In the case of `COc1ccc2c([N+](=O)[O-])c(Cl)[nH]c2c1`, the inhibition was -1.29% (inactive).
The result for `CCOC(=O)C1=C(C)OC(N)=C(C#N)C1c1c(C)nn(-c2ccccc2)c1Cl` (centres undefined) reads -3.55% (inactive); that for `Cc1ccc2c(c1)nnn2C1CCN(CC(=O)Nc2ccc(F)cc2)CC1`, -1.73% (inactive); that for `Cc1ccc2c(c1)nnn2C1CCN(CC(=O)c2ccc(Cl)cc2)CC1`, 2.57% (inactive).
Turning to `CCSC(=Nc1ccccc1)C1=C(O)COC1=O`, the inhibition was 3.26% (inactive).
Regarding `NCC(c1ccc(Cl)cc1Cl)c1c[nH]c2ccccc12` (centres undefined), the inhibition was 34.8% (inactive).
Consider `OC(CNCCc1c[nH]c2ccccc12)c1ccccc1` (centres undefined), for which the inhibition is -1.92% (inactive).
On to `COC(=O)c1sc(N)c(C(=O)OC)c1COC(=O)C1CC(=O)N(Cc2ccco2)C1` (centres undefined), for which the inhibition is -7.71% (inactive).
For the compound `CCOc1ccc(CCNS(=O)(=O)c2ccc3c(c2)NC(=O)CO3)cc1OCC`, the inhibition was -0.19% (inactive).
`CCOc1ccc(NCc2nc3ccccc3n2CCOc2ccccc2)cc1`: the inhibition was 33.8% (inactive).
The result for `c1ccc(NCc2nc3ccccc3n2CCOc2ccccc2)cc1` reads 5.47% (inactive).
With `CCNc1nc(NCC)nc(N/N=C/c2ccccc2)n1`, the inhibition was -2.44% (inactive).
The result for `O=[N+]([O-])c1ccc(/C=N/Nc2nc(N3CCCCCC3)nc(N3CCCCCC3)n2)o1` reads -9.1% (inactive); that for `CC(C)NS(=O)(=O)c1ccc(CCC(=O)N2CCC(C(N)=O)CC2)cc1`, -7.28% (inactive).
Take `Cc1ccccc1C(=O)Oc1cc(N)n(S(C)(=O)=O)n1`: the inhibition is -5.9% (inactive).
Consider `NC(=O)CCCn1c(C(=O)c2ccc(Cl)cc2)c2ccc([N+](=O)[O-])cc2[n+]1[O-]`, for which the inhibition is -3.8% (inactive).
The result for `NCCCn1c(C(=O)c2ccc(Cl)cc2)c2ccc(C(F)(F)F)cc2[n+]1[O-]` reads 1.61% (inactive); that for `COc1ccc(CCN2CC(C(=O)NCc3ccco3)CC2=O)cc1OC` (centres undefined), -1.89% (inactive); that for `CCN1CCN(c2ccc(S(=O)(=O)N3CCOCC3)cc2NC(=O)COc2ccc(F)cc2Cl)CC1`, 2.58% (inactive).
For `C[C@H](NC(N)=O)C(=O)Nc1ccc(OCc2ccccc2)cc1`, the inhibition is 2.2% (inactive).
The result for `C/C(=N\NC(=O)c1ccccc1F)c1ccc2c(c1)Nc1ccccc1S2` reads -0.8% (inactive).
With `C/C(=N\NC(=O)c1ccc(C)cc1C)c1ccc2c(c1)Nc1ccccc1S2` the figure was 7.51% (inactive); with `O=C1C=C(c2cccc3c2sc2ccccc23)C[C@@H](c2ccc(Cl)cc2)C1`, -0.695% (inactive).
Consider `CCCC(=O)Nc1ccc(C(N)=O)cc1`, for which the inhibition is -1.73% (inactive).
The result for `CSc1ccc(/C=C/C(=O)Nc2ccccc2)cc1` reads 10.6% (inactive).
As to `Cc1nnc(SCC(=O)N2CCCCC2)s1`, the inhibition is -0.73% (inactive).
As for `CSc1nsc(SCC(=O)NC2CCCCC2)n1`, the inhibition was 66.1% (inactive).
Turning to `COc1cc(OC)c(C(=O)OCC(=O)Nc2c(C)n(C)n(-c3ccccc3)c2=O)cc1OC`, the inhibition was 1.54% (inactive).
As for `O=C1NC[C@H](c2ccccc2)N(CC2CCCCC2)C1=O`, the inhibition was -2.23% (inactive).
On to `C/C(=N\Nc1ccc([N+](=O)[O-])cc1)c1ccc(N)cc1`, for which the inhibition is -12.2% (inactive).
Consider `C/C(=N\Nc1ccccc1)c1cccc(N)c1`, for which the inhibition was -1.02% (inactive).
With `Cn1cnc(S(=O)(=O)N2CCN(c3ccc(Cl)cc3)CC2)c1`, the inhibition was 1.05% (inactive).
For the compound `CC(C)COC(=O)Nc1ccccc1C(=O)N1CCOCC1`, the inhibition was -0.44% (inactive).
With `Cc1ccc(N(Cc2cc3ccccc3[nH]c2=O)S(C)(=O)=O)cc1`, the inhibition is -5.78% (inactive).
The result for `Cc1[nH]c2ccccc2c1C(C[N+](=O)[O-])c1cccc(O)c1` (centres undefined) reads 0.72% (inactive).
`O=c1[nH][nH]c(-c2ccccc2O)c1C(C[N+](=O)[O-])c1ccccc1` (centres undefined): the inhibition was 25.6% (inactive).
With `O=C(N/N=C/c1ccco1)c1cc(-c2cccc(Br)c2)nc2ccccc12`, the inhibition was 5.09% (inactive).
With `CCOc1ccc2nc(N/C(N)=N/C(=S)Nc3ccc(OC)cc3)nc(C)c2c1`, the inhibition is 1.27% (inactive).
As to `Cc1cccc(NC(=S)/N=C(\N)Nc2nc(C)c3cc(C)ccc3n2)c1`, the inhibition is 8.71% (inactive).
For `CCNC(=S)/N=C(\N)Nc1nc(C)c2cc(C)ccc2n1`, the inhibition was 26.4% (inactive).
Turning to `CCOc1ccc2nc(N/C(N)=N/C(=S)Nc3ccc(C)c(C)c3)nc(C)c2c1`, the inhibition was 39.5% (inactive).

As a reminder, the inhibition is the relative decrease from the control value, in per cent.
